Laboratory results: PubChem BioAssay (NCI)
The panel holds about 79,000 compounds, 15% with a hit somewhere; the sample as a whole holds those more often. Rule as the data show it: active = growth inhibition above about 70%; inactive = the rest.

Experiments:
[1] = NCI Yeast Anticancer Drug Screen. Data for the rad50 strain (AID 155);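 also: 0% = growth of vehicle-only cultures of the same strain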; conditions: S. cerevisiae rad50 strain growth inhibition; at 50.0 µM; stronger effect = higher value
Summary of the method: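 Growth of the mutant yeast was measured after compound exposure and referenced to vehicle-treated cultures.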

[2] = NCI Yeast Anticancer Drug Screen. Data for the mec2-1 strain (AID 157); conditions: S. cerevisiae mec2-1 strain, at 50.0 µM, stronger effect = higher value
Summary of the method: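 Readout is yeast growth inhibition, normalised to vehicle-treated controls, in the mec2-1 strain exposed to compound.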

[3] = NCI Yeast Anticancer Drug Screen. Data for the sgs1 mgt1 strain (AID 161);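 also: 0% = growth of cultures given vehicle only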; conditions: S. cerevisiae sgs1 mgt1 strain, at 50.0 µM, stronger effect = higher value
Summary of the method: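 Growth of a repair-deficient yeast mutant was monitored after compound treatment and expressed as inhibition relative to vehicle-treated cultures.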

[4] = NCI Yeast Anticancer Drug Screen. Data for the cln2 rad14 strain (AID 165);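 also: 0% = growth equal to vehicle treated cultures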; conditions: S. cerevisiae cln2 rad14 strain, at 50.0 µM, stronger effect = higher value
Summary of the method: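 Relative to vehicle controls, growth inhibition of compound-treated cln2 rad14 yeast was recorded.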

[5] = NCI Yeast Anticancer Drug Screen. Data for the bub3 strain (AID 167); conditions: S. cerevisiae bub3 mutant strain, at 50.0 µM, stronger effect = higher value
Summary of the method: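 Whole-cell yeast assay. The mutant strain was incubated with compounds, and growth inhibition was determined by comparison with vehicle-treated cells.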

[6] = NCI Yeast Anticancer Drug Screen. Data for the mlh1 rad18 strain (AID 175); conditions: S. cerevisiae mlh1 rad18 strain growth inhibition; at 50.0 µM; stronger effect = higher value
Summary of the method: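 Test agents were incubated with a yeast strain of defined genotype (DNA damage repair defect). Inhibition of growth was derived by comparison with vehicle-exposed cultures.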

Measured: growth inhibition

CCCCCC/C(C)=N\NC(N)=O
inactive: [1] 29.9% | [2] 14.4% | [3] 11.6% | [4] 12.4% | [5] -0.95% | [6] -23.1%

O=C(CC1NCCS1)OCc1ccc(Br)cc1 (configuration not stated)
inactive: [1] 26.5% | [2] 14.1% | [3] 9.8% | [4] 24.7% | [5] 16.9% | [6] 50%

OCC1(OC2OC(CF)C(O)C(O)C2O)OC(CF)C(O)C1O (configuration not stated)
inactive: [1] -1.1% | [2] 0.75% | [3] -5.65% | [4] -23.5% | [5] 3.3% | [6] 3.85%

COc1cc(C(CC#N)CC#N)cc(OC)c1OC
inactive: [1] -3.4% | [2] -15.8% | [3] 25.8% | [4] 6.45% | [5] 8.95% | [6] 8%

COc1ccc(N2C(=O)[C@@H]3[C@H](C2=O)c2[nH]c4ccccc4c2C2CCC(C(C)(C)C)C[C@@H]23)cc1 (some centres not stated)
inactive: [1] 29.6% | [2] 4.1% | [3] 12.3% | [4] 31.4% | [5] 6.2% | [6] 7.85%

Cc1cc(=O)c2cc(Br)cc(Br)c2[nH]1
inactive: [1] 11.8% | [2] -13.8% | [3] 8.3% | [4] 0.05% | [5] 9.85% | [6] 12%

CCOC1OC(C(O)CO)C(O)C(O)C1O (configuration not stated)
inactive: [1] 4.6% | [2] -8.7% | [3] -1.9% | [4] -56.4% | [5] -7.9% | [6] -0.6%

CCC(C)C(=O)c1c(O)c(C/C=C(\C)CCC=C(C)C)c(O)c2c(C(O)CC)cc(=O)oc12 (configuration not stated)
inactive: [1] 21.8% | [2] 15.8% | [3] 14.7% | [4] 18.1% | [5] 20.1% | [6] 42.9%

CCOC(=O)C(Cc1ccc(N=NN(C)C)cc1)NC(=O)CC1c2ccccc2-c2ccccc21 (configuration not stated)
inactive: [1] 13.8% | [2] 7.2% | [3] 20.7% | [4] -6.25% | [5] 47.6% | [6] 8.3%

O=C(O)C1OC1(c1ccccc1Cl)c1ccccc1Cl (configuration not stated)
inactive: [1] 7.3% | [2] -13.2% | [3] 7.8% | [4] 1.55% | [5] -3.3% | [6] 9.55%

CC(O)C(O)C(O)C(O)C(/C=N/Nc1ccccc1)=N/Nc1ccccc1 (configuration not stated)
inactive: [1] 3.75% | [2] -14% | [3] 8.1% | [4] -9.95% | [5] 0.25% | [6] 22.8%

O=C1OC(=O)C2CCCCC12 (configuration not stated)
inactive: [1] 29.9% | [2] -11.9% | [3] -11.4% | [4] -48.3% | [5] 8.95% | [6] 18.9%

Cn1c(=O)c2c(ncn2Cc2ccccc2)n(C)c1=O
inactive: [1] -1.65% | [2] -13.2% | [3] 3.95% | [4] -10.7% | [5] 45.1% | [6] 4%

C[n+]1ccccc1C(=O)O
inactive: [1] 29.3% | [2] 28.9% | [3] 50.4% | [4] 26.6% | [5] 31.3% | [6] 40.4%

O=c1cc(CC(O)(C(F)(F)Cl)C(F)(F)Cl)[nH]n1-c1ccccc1
inactive: [1] -27.9% | [2] 4.05% | [3] -7.75% | [4] 11.4% | [5] -22.1% | [6] -5.65%

CCCC(=O)OCC1OC(n2cc(F)c(=O)[nH]c2=O)CC1O (configuration not stated)
inactive: [1] 14.2% | [2] -4.2% | [3] 5.65% | [4] 9.7% | [5] 6.65% | [6] -27.4%

CCOC(=O)C1=C(O)CSC1=Nc1ccccc1
inactive: [1] -16.3% | [2] 5.6% | [3] -12.8% | [4] -9.3% | [5] -1.7% | [6] 22.9%

COc1ccc(CC(=O)c2c(OC)c3c(c4c2OC(C)(C)CC4)OC(C)(C)CC3)cc1OC
inactive: [1] 21.1% | [2] -14.8% | [3] 8.1% | [4] 16.5% | [5] 33.9% | [6] 34.4%

COc1ccc2c(-c3cc4ccccc4o3)cc(=O)oc2c1
inactive: [1] -6.4% | [2] -16.9% | [3] -21.3% | [4] 2% | [5] 3% | [6] -31.9%

O/N=C(\c1ccccc1)c1ccc2ncccc2c1
inactive: [1] 37% | [2] 41.2% | [3] 27.9% | [4] 2.8% | [5] 7.45% | [6] 23.3%

CN(C)NC(=S)Nc1ccccc1
inactive: [1] -5.05% | [2] -0.65% | [3] -11.8% | [4] -36% | [5] -1.7% | [6] -6.15%

CCN(S(C)(=O)=O)S(C)(=O)=O
inactive: [1] -7.5% | [2] -2.5% | [3] -4.65% | [4] -37% | [5] 9.55% | [6] -15.8%

CCCc1sc(NC(C)=O)nc1-c1ccccc1
inactive: [1] 1.2% | [2] 5.85% | [3] 15.2% | [4] 29.3% | [5] -9.7% | [6] 10.2%

Cc1ccc(C)c(C(=O)c2ccccc2)c1C(=O)O
inactive: [1] -24.6% | [2] 7.8% | [3] 12.8% | [4] -29.9% | [5] 7.7% | [6] -4.15%

S=C1CC(c2ccccc2)Sc2ccccc2N1 (configuration not stated)
inactive: [1] -1.45% | [2] 1.85% | [3] 13.9% | [4] 1.8% | [5] 30.3% | [6] -25.6%

CCCCCCCCCCCCCCCC(=O)OCC1OC(n2ccc(N)nc2=O)C(O)C1O (configuration not stated)
inactive: [1] -1.2% | [2] -10.3% | [3] 3.2% | [4] 8.2% | [5] 4.1% | [6] -2.8%

COCCNC(c1ccccc1)C(O)c1ccccc1 (configuration not stated)
inactive: [1] 6.4% | [2] -15.6% | [3] -5.15% | [4] -33% | [5] 7.5% | [6] -7.85%

CCCCCCC1(C=O)C(=O)NC(=O)N1C (configuration not stated)
inactive: [1] 10.3% | [2] 9.65% | [3] 6.45% | [4] 13.3% | [5] 4.1% | [6] -0.35%

Nc1ccc2ccc(S(=O)(=O)O)cc2c1
inactive: [1] -17.7% | [2] -19.9% | [3] -31.4% | [4] -23.3% | [5] -8.8% | [6] -17.9%

CCOC(=O)C1CCc2ccccc2C1=O (configuration not stated)
inactive: [1] -2.95% | [2] -12.3% | [3] 5.85% | [4] -3.35% | [5] 14.6% | [6] -4.95%

CN(N=O)C(=O)NCCSc1ncnc2nc[nH]c12
inactive: [1] 9.75% | [2] 13.1% | [3] -2.25% | [4] -108% | [5] -2.5% | [6] -17.2%

CC(=O)Oc1cccc(CN2CCc3ccccc3C2)c1
inactive: [1] -3.05% | [2] -7.95% | [3] 1.55% | [4] -31.2% | [5] 8.8% | [6] -24.1%

CC1(C)SC(N=C=Nc2ccccc2)CN1C=O (configuration not stated)
inactive: [1] 8.55% | [2] 1.85% | [3] -14.4% | [4] -10.1% | [5] 9.5% | [6] -0.4%

O=S(=O)(Nc1ccccc1C(O)c1ccccc1)c1ccccc1 (configuration not stated)
inactive: [1] 35.5% | [2] 0.8% | [3] 12.3% | [4] -27% | [5] 13.5% | [6] 34.4%

CCCc1cc(=O)oc2c3c(c4c(c12)OC(C)(C)CC4)O[C@H](C)C(C)C3=O (some centres not stated)
inactive: [1] -26.9% | [2] -30% | [3] -28.8% | [4] 0.4% | [5] 6.85% | [6] -45%

CN(C)CN1CSC(=S)N(CN(C)C)C1
inactive: [1] 20.2% | [2] 37% | [3] 6% | [4] -10.7% | [5] -5% | [6] 26.4%

COC(=O)Cc1oc(=O)n(-c2ccccc2)c(=O)c1C(=O)OC
inactive: [1] 6.75% | [2] -3.05% | [3] 2.05% | [4] -10.5% | [5] 10.1% | [6] -3.6%

CC(O)COc1ccc(C(C)(C)C)cc1 (configuration not stated)
inactive: [1] 3.25% | [2] -4.2% | [3] -2.45% | [4] -13% | [5] 10.8% | [6] 2.6%

C/C=C(/C)C(=O)O[C@@H]1c2c(C)coc2C(=O)[C@@]2(OC(C)=O)CCC[C@@](C)(O)[C@@]12C
inactive: [1] 26.8% | [2] 9.55% | [3] 24.3% | [4] 22.6% | [5] 39.4% | [6] 43.9%

Cc1ccc(S(=O)(=O)C2=c3nc4ccccc4cc3=C3C(=O)c4ccccc4C(=O)C32)cc1 (configuration not stated)
inactive: [1] -14.3% | [2] -18.9% | [3] -20.8% | [4] -75.9% | [5] -24.4% | [6] -3.7%

CCCCC1c2c([nH]c3ccccc23)C2C(=O)N(c3ccc(OC)cc3)C(=O)C2C1CCC (configuration not stated)
inactive: [1] 9.75% | [2] -19.5% | [3] -14.6% | [4] -27.5% | [5] 1.6% | [6] -5.6%

CC(=O)NC(C=O)C(O)C(O)C(O)C(=O)O (configuration not stated) (tested in a mixture with another compound)
inactive: [1] -25.4% | [2] -31.2% | [3] -22.2% | [4] 1.8% | [5] -22.9% | [6] -4.9%
